From PubChem BioAssay
DT40 TDP1 no CPT: qHTS for Inhibitors of human tyrosyl-DNA phosphodiesterase 1 (TDP1): qHTS in cells in absence of CPT; DT40 Tdp1-/- hTDP1 cells, no CPT, ATP luminescence, 48 h; Potency, µM (titrated, usually from 46.2 µM), inactives show top-dose activity change, negative = growth inhibition, usual class: inhibitors; 420,000 tested, 15% active; AID 686978, 2013; further: potency means the concentration at half of the fitted maximal effect; nearly all actives have a fitted effect of over 55% in size
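Readout: luminescence from CellTiter-Glo after 30 min in the dark at RT. Cells: DT40 Tdp1-/- with stable hTDP1, 400/well. Exposure: compounds alone, ≥48 hr, 37 °C.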
IL-1B inflam inh: qHTS for Inhibitors of Inflammasome Signaling: IL-1-beta AlphaLISA Primary Screen; THP-1 LPS/ATP IL-1B secretion, AlphaLISA, 16 h; active compounds read low; activity change, % at 57.5 µM; 360,000 tested, 4.7% active; in the data active means activity change below about -50%; inconclusive means mostly about -30% to -49%
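THP-1 cells pretreated 1 hr with compounds (up to 57.5 uM final), then stimulated with LPS (250 ng/mL final) plus ATP (1.25 mM final); secreted IL-1B measured by AlphaLISA after 16 hr, decreased signal indicating inhibition.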
HT1080 IDH1KD tx: qHTS for induction of synthetic lethality in tumor cells producing 2HG: qHTS for the HT-1080-IDH1KD cell line; HT-1080 IDH1 knockdown viability, ATP luminescence, 48 h; Potency, µM (top dose mostly 46.1 µM), without a hit: at the top dose activity, negative = toxicity, most hits filed as cytotoxic; 360,000 tested, 2% active;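 further: potency means the concentration at half of the fitted maximal effect; 0% = DMSO wells and -100% = cell-free medium wells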
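Using the IDH1-knockdown HT-1080 line run in the same batch and compound series as the NT line, viability after 48 h at 37 °C was determined by CellTiter-Glo luminescence and expressed as % activity.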
DT40 TDP1 CPT: qHTS for Inhibitors of human tyrosyl-DNA phosphodiesterase 1 (TDP1): qHTS in cells in presence of CPT. chicken DT40 Tdp1-/-;hTDP1 cells + 20 nM CPT, ATP luminescence, 48 h. Potency, µM (doses to about 46.2 µM), without a hit: at the top dose activity change, negative = growth inhibition, hits mostly inhibitors. 420,000 tested, 12% active; further: potency means the concentration at half of the fitted maximal effect; nearly all actives have a fitted effect of over 55% in size
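Cell growth measured by CellTiter-Glo luminescence after a minimum 48 h, 37 C compound exposure with 20 nM CPT in Tdp1-knockout DT40 cells stably expressing hTDP1, seeded 400/well; qHTS titration format.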
HT1080-NT tox: qHTS for induction of synthetic lethality in tumor cells producing 2HG: qHTS for the HT-1080-NT fibrosarcoma cell line; Potency, µM (top dose mostly 46.1 µM), for the others: top-dose activity, negative = less viability, actives largely listed as cytotoxic; 360,000 tested, 1.6% active; AID 686970, 2013; HT-1080-NT fibrosarcoma viability, CellTiter-Glo ATP luminescence, 48 h;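 further: NT is the 2HG producing partner of a matched IDH1 knockdown line; potency means the concentration at half of the fitted maximal effect; 0% = DMSO-treated cells and -100% = media-only wells without cells; nearly all actives have a fitted effect of over 55% in size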
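Luminescent CellTiter-Glo readout after 48 hours of compound exposure at 37 degrees C defined viability of HT-1080-NT cells. Activity was normalized to DMSO wells and cell-free media wells; concentration-response curves were fitted and assigned curve classes.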
Active calls of the source: *; ? = inconclusive; · = no result shown. Sampled rows, rich in hits. Any-hit rate of the full collection: about 19%. Unless noted, the call rests on the fitted dose curve; in most records, active means well fitted curve in the direction sought with a large enough effect; inconclusive means small, poorly fitted or top-dose-only effect, or another doubt; inactive means no such curve, though single readings can be large; an effect the other way counts as inactive or inconclusive. Unless noted, on the % scale 0 is the no-effect control and ±100 the full control effect.

SMILES | DT40 TDP1 no CPT | IL-1B inflam inh | HT1080 IDH1KD tx | DT40 TDP1 CPT | HT1080-NT tox
Cc1cccc(NC(=O)c2cn(-c3ccccc3)nc2-c2ccccc2)c1C | 20.6µM* | · | · | ? | ·
O=C(NCc1cccnc1)C1CCN(S(=O)(=O)c2cc(Cl)ccc2Cl)CC1 | ? | 37.2 | -10.8% | 7.31µM* | -8.7%
CC(C)NC(=O)C1(C)CSCC(=O)N1Cc1cccc(C(F)(F)F)c1 (configuration not stated) | 2.4% | 25.6 | 9.2% | -2.8% | 15.1%
CC(=O)c1ccccc1NCC(=O)Nc1ccc(C)cc1 | -18.3% | -7.4 | 14.9% | -1.7% | 7.9%
O=C(c1ccc2c(c1)OCCO2)N(Cc1cccnc1)c1nc2c(Cl)cccc2s1 | 23.1µM* | · | · | ? | ·
Cc1cc(=O)c2ccc(Cl)cc2[nH]1 | -21.0% | 65.1 | -2.1% | -9.1% | 0.2%
COC(=O)c1ccc(CNCC(O)COc2ccc(-c3ccccc3)cc2)cc1 (configuration not stated) | ? | 14.2 | -10.1% | ? | -15.3%
CCCN(Cc1ccccc1)C(=S)Nc1ccc(OCC)cc1 | 18.4µM* | -58.5* | -12.6% | ? | -23.7%
COc1cccc(C(=O)Nc2cccc3cccnc23)c1OC | ? | 21.5 | 9.7% | -4.5% | 15.6%
CC1(c2ccccc2)NC(=O)N(CC(=O)NCCN2C(=O)S/C(=C\c3cccnc3)C2=O)C1=O (configuration not stated) | 4.9% | -7.7 | -0.2% | -11.6% | 10.3%
OC1CCNC(=S)N1c1ccccc1 (configuration not stated) | -15.8% | -1.9 | 12.5% | -14.1% | 14.5%
C#Cc1cccc(Nc2nc(NCc3ccccc3OC)nc3ccsc23)c1 | 9.2µM* | -71.2* | ? | 9.2µM* | 20.6µM*
CCOC(=O)c1c(NC(=O)COC(=O)Cc2c[nH]c3ccccc23)sc(C(=O)N(C)C)c1C | ? | 18.7 | -1.8% | -21.2% | -8.5%
O=C(Nc1cccc(C(F)(F)F)c1)C(SCCO)c1ccccc1 (configuration not stated) | ? | 14.4 | 3.0% | 11.8% | -0.4%
CCCCN(Cc1cc2ccccc2[nH]c1=O)S(=O)(=O)c1ccc(C)cc1 | 23.1µM* | -12.3 | -11.6% | ? | -8.9%
CC(=O)Nc1cc(-c2cccc(NS(C)(=O)=O)c2)cn2c(-c3ccccc3)cnc12 | ? | -16.0 | ? | ? | ?
CN(C)CCNc1ncnc2c1sc1nc(-c3ccccc3)c3c(c12)CCCC3 | 23.1µM* | -75.8* | 18.4µM* | ? | 10.3µM*
CCOC(=O)c1c(C)[nH]c(C(=O)COC(=O)c2cnccn2)c1C | 16.1% | -2.1 | -10.9% | 20.1% | 1.2%
CC(=O)c1ccc(N2CCN(S(=O)(=O)c3c(C(=O)N4CCCC4)c(C)n(C)c3C)CC2)cc1 | -19.7% | 13.6 | 2.9% | -2.2% | 0.1%
CCC(=O)N=c1sc2cc(F)cc(F)c2n1C | -7.4% | 32.8 | -0.8% | 2.8% | 16.1%
COc1cccc(C(=O)Nc2cccc(C(=O)OCc3cc(=O)n4nc(C(C)C)sc4n3)c2)c1 | -16.1% | · | · | -11.4% | ·
Cc1ccc(-c2cc(NC=O)c3ncc(-c4cnn(C)c4)n3c2)cc1 | 3.66µM* | -50.9* | ? | 4.11µM* | ?
COc1cccc(CCc2nnc(CCC(=O)N3CCN(Cc4ccccn4)CC3)o2)c1 | -6.2% | 7.0 | 4.9% | -5.1% | 8.9%
CCOc1ccccc1NS(=O)(=O)c1cc(-c2cnc(C3CC3)o2)ccc1C | ? | · | · | -20.2% | ·
O=C(CS(=O)(=O)c1ccc(Cl)cc1)Nc1nc2ccc(Br)cc2s1 | 23.1µM* | · | · | ? | ·
SMILES | DT40 TDP1 no CPT | IL-1B inflam inh | HT1080 IDH1KD tx | DT40 TDP1 CPT | HT1080-NT tox
Cc1nc2ccccc2c(=O)n1NC(=O)c1c(O)c2c(n(CC(C)C)c1=O)CCCC2 | 20.6µM* | -2.0 | ? | ? | 20µM*
CCOc1ccc(NC(=O)Nc2ccc(Br)cn2)cc1 | ? | -13.7 | 5.6% | 6.1% | 19.1%
COc1ccc(Cl)cc1/C=C/c1ccc2cccc(O)c2n1 | ? | 92.6 | ? | 20.6µM* | ?
O=C(CN(C1CCCCC1)S(=O)(=O)c1ccc(F)cc1)NCC1CCCO1 (configuration not stated) | 7.31µM* | -106.2* | 4.61µM* | 8.2µM* | 3.66µM*
COC(=O)C1=C(CS(=O)(=O)c2ccc(OC)cc2)NC(=O)NC1c1ccccc1 (configuration not stated) | 16.0% | 9.7 | 12.7% | 1.8% | 18.3%
C[n+]1cccc2ccc3c(c21)OC(N)=C(C#N)C3c1ccccc1 (configuration not stated) | ? | · | ? | 24.8% | ?
COc1ccc(OC)c(/C=C2\SC(N3CCCCC3)=NC2=O)c1 | 5.8µM* | ? | 7.6% | 7.31µM* | 16.8%
Cc1ccccc1OCC(=O)N(Cc1ccco1)c1c(N)n(Cc2ccccc2)c(=O)[nH]c1=O | -12.6% | 0.0 | 2.0% | -17.8% | 9.8%
C=CCN1CCS(=O)(=O)N(Cc2ccccc2)[C@@H](C(C)C)C1=O | -7.9% | 38.0 | -2.1% | -2.4% | 0.0%
Cc1ccc(C)c(NC(=S)N=Nc2c(O)n(C)c3ccc(S(=O)(=O)N4CCOCC4)cc23)c1 | 2.91µM* | 7.2 | ? | 4.11µM* | -28.8%
COCCNC(=O)/C(C#N)=C/c1ccc(O)c([N+](=O)[O-])c1 | ? | 14.9 | -29.3% | -4.7% | -27.0%
CCOC(=O)N1[C@@H]2C=C(C)[C@@H]2[C@@H]2[C@@H](C)C(=O)N21 | 3.2% | 8.2 | 22.3% | -2.6% | 19.1%
Cc1ccc(NC(=O)c2cc(C(C)(C)C)nn2Cc2ccccc2)cc1 | 29.1µM* | -80.6* | ? | ? | ?
CCc1ccccc1N(C)C(=O)c1cn(-c2cccc(OC)c2)c(=O)c2ccccc12 | 16.4µM* | · | · | 14.6µM* | ·
Fc1ccc(Nc2ncnc3c2nc2n3CCCC2)cc1 | ? | · | · | -13.6% | ·
